From PubChem BioAssay AID1476 (National Center for Advancing Translational Sciences (NCATS), 2009)
The whole screen tested about 200,000 compounds, of which about 4,500 (2.2%) were called active. Another 12% or so got no clear call; they are omitted. Many of the other results were omitted from the sample, so actives are more common in it than they were. Values without a mark were called inactive. Calls come from the whole dose curve; as a rule, active = well fitted inhibition curve with a large enough effect; inconclusive = small, poorly fitted or top-dose-only effect, or effect the other way; inactive = flat fitted curve, though single readings scatter.

What follows are compounds tested against Cruzipain (Trypanosoma cruzi) (UniProt P25779) (assay: qHTS Assay for Promiscuous and Specific Inhibitors of Cruzain (without detergent)). Details: purified cruzain, Z-FR-AMC fluorescence, no detergent.
Summary of the method: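 Detergent-free condition (0.00005% Triton X-100) in acetate buffer pH 5.5 with DTT. 1.5 nM enzyme and compound were pre-mixed 15 min, then 2 uM Z-FR-AMC substrate added; reaction progress from fluorescence change between first and third reads (60 s).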
Note: nearly all actives have a fitted effect of over 40% in size.
Potency is the fitted concentration of half-maximal effect.
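Throughout, for max response, negative = inhibition: plate controls were enzyme without inhibitor for no effect and buffer without enzyme for full effect.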

Chain of Cruzipain (Trypanosoma cruzi) (P25779 123-467 limits assumed): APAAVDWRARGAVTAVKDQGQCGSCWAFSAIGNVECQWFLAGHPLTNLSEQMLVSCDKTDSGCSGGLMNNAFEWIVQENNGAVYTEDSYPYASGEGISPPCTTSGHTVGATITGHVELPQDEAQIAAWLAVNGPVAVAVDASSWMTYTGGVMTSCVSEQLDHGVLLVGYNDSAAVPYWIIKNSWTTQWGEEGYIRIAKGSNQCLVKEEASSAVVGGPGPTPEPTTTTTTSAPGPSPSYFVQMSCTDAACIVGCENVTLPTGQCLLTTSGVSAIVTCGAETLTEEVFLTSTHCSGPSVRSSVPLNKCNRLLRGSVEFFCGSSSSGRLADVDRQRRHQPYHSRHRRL

Row | Compound | max response, negative = inhibition | Potency
1 | CCOCCCNC(=O)c1ccc2nc(CCc3ccccc3)oc2c1 | -6.83% | –
2 | CC(=O)N1CCCc2ccc(NS(=O)(=O)c3ccc(F)cc3F)cc21 | 8.5% | –
3 | Cc1nn(C(C)C(=O)Nc2ccc(C(C)C)cc2)c(=O)c2c1sc1ccccc12 (stereo not given) | -0.208% | –
4 | COc1cc2nc(NCC(C)c3ccccc3)n3nc(-c4ccccc4)nc3c2cc1OC (stereo not given) | 5.17% | –
5 | CCn1c(/C=N/NC(=O)c2ccc(OC)cc2)nc2ccccc21 | -22.8% | –
6 | COc1ccc(-c2nnc(SCc3cccnc3)o2)cc1 | 15.4% | –
7 | CC(C)CN(C(=O)c1cccc(S(=O)(=O)N2CCCCC2)c1)C1CCS(=O)(=O)C1 (stereo not given) | 5.95% | –
8 | COc1ccc(OC)c(NC(=O)Cn2c(=O)n(Cc3ccccc3)c(=O)c3ccccc32)c1 | -9.43% | –
9 | COc1ccc(Cl)cc1NC(=O)C(C)Sc1nc2c(c(=O)[nH]1)CCCC2 (stereo not given) | -3.86% | –
10 | Cc1ccc(-c2nn(-c3ccccc3)cc2/C=N/NC(=O)c2ccc3c(c2)OCO3)cc1 | – | 25.1 µM (active)
11 | Cc1nc(-c2ccccc2)sc1C(=O)/C=C/c1ccccc1 | 3.75% | –
12 | COc1ccccc1OCCNc1cc(N2CCOCC2)ccc1[N+](=O)[O-] | 26.2% | –
13 | CCCCS(=O)(=O)c1oc(-c2cccs2)nc1S(=O)(=O)c1ccccc1 | -4.72% | –
14 | COC(=O)Cc1nc2ccccc2[nH]1 | -1.4% | –
15 | Cc1ccc2c(c1)N(C(=O)Nc1ccc(Br)cc1F)CCO2 | 5.17% | –
16 | Cc1ccc(C(=O)COC(=O)c2cccc(N3C(=O)c4c(C)nc5ccccc5c4C3=O)c2)cc1C | – | 7.94 µM (active)
17 | Cc1ccc(C(=O)Nc2c(C(=O)NC(C)(C)C)oc3ccccc23)cc1 | 11.2% | –
18 | COc1cccc(NC(=O)c2csnn2)c1 | -5.7% | –
19 | COc1ccc(CCNC(=O)CCc2c(C)nc3c(c(C)nn3-c3ccc(C)c(C)c3)c2C)c(OC)c1OC | 0.259% | –
20 | CCc1ccc(NC(=O)CSc2nc3c([nH]c4ccccc43)c(=O)n2-c2cccc(OC)c2)cc1 | – | 12.6 µM (active)
